Laboratory results taken from PubChem BioAssay (NCI).
Compounds without any hit were thinned out: in the full panel of roughly 83,000, 20% have a hit.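 The endpoint reported here, percent growth, reads 100 for growth as untreated, 0 for no net growth and -100 for all cells dead.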 Unmarked numbers belong to inactive results. Active and inactive are the calls of the source. Rule for the calls: active = growth percent below 10; inactive = the rest.

test system: HL-60(TB) leukemia; assay: NCI-60 one-dose screen, 48 h (100 = growth as untreated, 0 = no growth, -100 = all killed); conditions: 10 µM unless noted

Structure (SMILES)	growth
NS(=O)(=O)c1ccc(NC(=O)CSc2ccc(-c3ccc(Cl)cc3)nn2)c(Br)c1	98%
CC1(c2ccccc2)NC(=O)N(CC(=O)Nc2ccc(C(=O)/C=C/c3ccc(Cl)cc3)cc2)C1=O (centres undefined)	-27.7% (active)
CN1CCO/C1=C(/NC(=O)c1ccc(Cl)cc1)[P+](c1ccccc1)(c1ccccc1)c1ccccc1	54.7%
CCCCNc1ccc2c3c(cccc13)C(=O)N(c1cccc(-c3nn(-c4ccccc4)cc3-c3nc4ccccc4s3)c1)C2=O	106%
Cc1ccc(-c2nc(Nc3ccccc3S(N)(=O)=O)c3ccccc3n2)cc1	81.1%
O=C(COc1ccc2c(c1)CCCC(=O)N2)NCc1ccccc1	70.4%
CC(=O)OC[C@@]1(C)C2CC[C@]3(C)C(CC=C4C5CC(C)(C)CC[C@]5(C(=O)Nc5ccc(Br)cc5)CC[C@]43C)[C@@]2(C)C[C@@H](OC(C)=O)[C@@H]1OC(C)=O (some centres undefined)	32.3%
COc1c2c(c(Br)c3c1C(CCc1ccccc1)N(C)CC3)OCO2 (centres undefined)	14.1%
C=C1CC[C@@H]2[C@]3(C)COC(c4cn(-c5ccccc5)nc4-c4cccc([N+](=O)[O-])c4)O[C@@H]3CC[C@@]2(C)[C@@H]1C/C=C1/C(=O)OC[C@H]1O (some centres undefined)	12.6%
CC1=C(C(=O)OCc2ccccc2)C(c2c(O)cc(O)cc2O)n2c(nc3ccccc32)N1 (centres undefined)	27.2%
Cc1cccc(-c2nc(Nc3ccccc3C(=O)O)c3ccccc3n2)c1	39.4%
COc1ccc2[nH]cc(-c3nc(N)nnc3-c3cn(C)c4ncc(Br)cc34)c2c1	-44.9% (active)
Clc1ccccc1Nc1nnc(-c2c[nH]c3ccccc23)o1	-0.476% (active)
CSc1ccc(NC(=O)c2ccc3nn(/C(C#N)=C/c4ccccn4)nc3c2)cc1	-18.9% (active)
CN(C)CCCc1ccc(Nc2cnn(C)c(=O)c2Cl)cc1	81%
O=C(CN1C(=O)/C(=C/c2ccccc2Cl)SC1=S)N1CCOCC1	90.2%
COc1cncc(-c2ccc3ncnc(N4CCc5ccc(Cl)cc54)c3c2)c1	-33.4% (active)
C=C1CC[C@@H]2[C@]3(C)COC(c4cn[nH]c4-c4cccc(Cl)c4)O[C@@H]3CC[C@@]2(C)[C@@H]1C/C=C1/C(=O)OCC1O (some centres undefined)	-15.1% (active)
O=C(c1ccc(Cl)cc1)C(c1c[nH]c2ccccc12)c1c[nH]c2ccccc12	-26.2% (active)
O=[N+]([O-])c1cccc(-c2nnc3c(/C=C/c4ccccc4O)nc4ccccc4n23)c1	52.5%

Structure (SMILES)	growth
Cc1ccc(C(=O)CSc2nc3ccc(C)cc3c(=O)n2-c2ccc(F)cc2)cc1	123%
O=C1Nc2cc(-c3ccc(NC(=O)c4cccc([N+](=O)[O-])c4)cc3)ccc2/C1=C/c1ccc[nH]1	106%
CN1CCN(Cc2ccc(NC(=O)c3cncc(C#Cc4cnc5ccc(N[C@H]6CCOC6)nn45)c3)cc2C(F)(F)F)CC1	-54.4% (active)
NS(=O)(=O)c1ccc(N2N=C(c3ccc(NC(=O)Nc4ccccc4)cc3)CC2c2ccc(Br)cc2)cc1 (centres undefined)	-4.8% (active)
COC(=O)CC1CC1C1Cc2c(nc(N(C)S(C)(=O)=O)nc2C(C)C)-c2ccc(F)cc21 (centres undefined)	58.7%
O=c1[nH]c2ccc(Cl)cc2cc1CSc1ccc(Nc2nccc(-c3ccc4ccccc4c3)n2)cc1	91.4%
COc1cc(/C=N/NC(=O)c2ccc3nc(-c4ccc(Cl)cc4)[nH]c3c2)cc(OC)c1OC	32.1%
COc1ccc2[nH]cc(/C=N/Nc3ccc(Br)cn3)c2c1	5.34% (active)
COc1cc(/C=C/C(=O)c2cc(OC)c(OC)c(OC)c2)ccc1Oc1nc(Nc2ccc(F)cc2)nc(N(C)C)n1	-7.15% (active)
CC1(c2ccccc2)NC(=O)N(CC(=O)Nc2ccc(C(=O)/C=C/c3ccccc3)cc2)C1=O (centres undefined)	10.1%
O=C1CCC(N2C(=O)c3cccc(NCCCCCC(=O)N4CCN(c5ccc6nc7c(nc6c5C(F)(F)F)C(=O)c5ncccc5C7=O)CC4)c3C2=O)C(=O)N1 (centres undefined)	-25.2% (active)
O=C(N=Nc1c(O)[nH]c2ccc(Cl)cc12)c1ccc2nc(-c3ccc(Cl)cc3)[nH]c2c1	45.2%
CC(C)c1ccc2c(N)c(C(=O)Nc3ccc(C(F)(F)F)cn3)sc2n1	46.8%
Nc1nc2cc(-c3ccc4ncnc(NCc5ccccc5)c4c3)ccc2o1	-43.8% (active)
CSc1ccccc1NC(=O)c1ccc2nn(/C(C#N)=C/c3ccccn3)nc2c1	-12.8% (active)
COc1ccc(-c2cc(-c3cc(C(=O)c4ccccc4)n4ccc(C)cc34)nc(N)c2C#N)cc1	99.7%
COc1cc(CNC(=O)/C=C/c2ccc3c(c2)OCO3)ccc1OCc1cn(-c2ccc([N+](=O)[O-])cc2)nn1	97%
COc1ccc(-c2cc(-c3cc(OC)c(OC)c(OC)c3)[nH]c(=O)c2C#N)cc1	102%
COc1ccc(-c2cc(C(=O)NCc3ccccc3)nn2-c2ccc(S(C)(=O)=O)cc2)cc1OC	97%
